FBPA Giardia inh: qHTS Assay for Inhibitors of Fructose-1,6-bisphosphate Aldolase from Giardia Lamblia; purified Giardia FBPA; hit rate 0.71% among 290,000; A8B2U2; Potency, µM (top dose mostly 59.6 µM), most hits filed as inhibitors; AID 2451, 2010; note: nearly all actives have a fitted effect of over 55% in size
Target sequence (A8B2U2 whole entry, looked up): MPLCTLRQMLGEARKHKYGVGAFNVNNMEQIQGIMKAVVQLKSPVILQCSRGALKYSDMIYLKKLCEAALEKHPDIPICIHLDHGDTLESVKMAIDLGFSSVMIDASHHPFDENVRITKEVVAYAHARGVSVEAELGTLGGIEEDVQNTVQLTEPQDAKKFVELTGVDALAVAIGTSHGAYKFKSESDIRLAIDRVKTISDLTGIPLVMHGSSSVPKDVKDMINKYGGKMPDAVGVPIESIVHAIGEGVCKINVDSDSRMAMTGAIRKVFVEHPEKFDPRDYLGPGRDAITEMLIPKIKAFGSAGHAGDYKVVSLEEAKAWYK
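40 nM FBPA preincubated 10 min at RT with compound (up to 57.5 uM final), then substrate plus GAPDH/TPI/NAD/arsenate coupling and diaphorase/resazurin added. Fluorescence read after 20 min at RT, 525/598 nm.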
NS1 inh: qHTS Assay for Inhibitors of Influenza NS1 Protein Function | hit rate 0.4% among 270,000 | Potency, µM (top dose mostly 46.1 µM) | AID 2326, 2010; calls by dose curve; note: actives are rising curves; nearly all actives have a fitted effect of over 50% in size
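Growth recovery, yeast-based: influenza A NS1 expressed in S. cerevisiae causes slow growth, and suppressors are detected by OD600. The parent strain without NS1 is used as positive control.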
Pf growth 48h: Primary qHTS for delayed death inhibitors of the malarial parasite plastid, 48 hour incubation; P. falciparum luciferase growth in erythrocytes, 48 h; Potency, µM (series often up to 28.7 µM), hits mostly inhibitors; hit rate 5.9% among 310,000
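Erythrocytes infected with P. falciparum carrying an integrated firefly luciferase reporter (2% hematocrit, 0.1% parasitemia final) were exposed to compounds in RPMI 1640 with 0.5% Albumax at 37 C, 5% CO2. Growth inhibition was scored as reduced luminescence.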
Shiga toxin inh: A qHTS for Small Molecule Inhibitors of Shiga Toxin; Vero cells, Shiga toxin protein synthesis inhibition reporter; inhibition, % at 38.7 µM; hit rate 9.2% among 290,000; in the data active = inhibition mostly above about 28%, no sharp cut-off; inactive = mostly below about 43%
Cycloheximide cs: Cycloheximide Counterscreen for Small Molecule Inhibitors of Shiga Toxin; cell reporter, cycloheximide protein synthesis inhibition counterscreen; max response, %; hit rate 12% among 300,000; AID 2314, 2010; in the data active = max response mostly above about 13%, no sharp cut-off; inactive = mostly below about 14%; note: read at 38.3 µM for the half of the compounds with a filed dose
Pf growth 96h: Primary qHTS for delayed death inhibitors of the malarial parasite plastid, 96 hour incubation; P. falciparum luciferase reporter growth, 96 h; Potency, µM (series often up to 28.7 µM), hits mostly inhibitors; hit rate 6.9% among 320,000; AID 504834, 2011
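P. falciparum expressing integrated firefly luciferase, in erythrocytes at 2% hematocrit, 0.05% parasitemia, incubated with compounds 96 h at 37 C, 5% CO2. Growth inhibition read as loss of luminescence; two-generation exposure targets delayed-death apicoplast inhibitors.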
Each line names hits and unclear results; the compound was inactive in the other large screens; ! = not confirmed by another sample. In the library only some 21% were active in any assay of this set; here they are far more common. Unless noted, calls come from the whole dose curve; as a rule, active = well fitted curve in the direction sought with a large enough effect; inconclusive = small, poorly fitted or top-dose-only effect, or another doubt; inactive = no such curve, though single readings can be large; an effect the other way counts as inactive or inconclusive.

O=C(NCC(c1ccco1)N1CCCC1)c1ccc(Cl)cc1 (stereo not given)	Pf growth 96h 0.928µM (no result: Pf growth 48h)
Cc1nc(-c2ccc(NC(=O)CC(C)C)cc2)cs1	Shiga toxin inh active, Cycloheximide cs 38
O=C(CCC1CCCN(C(=O)c2ccc3c(c2)OCCO3)C1)NCc1ccccc1F (stereo not given)	Shiga toxin inh 77, Cycloheximide cs 48, Pf growth 96h inconclusive
O=C(Nc1ccc2nn(-c3ccccc3)nc2c1)c1cccs1	Pf growth 48h inconclusive, Shiga toxin inh 72.6, Cycloheximide cs 34.8
C[n+]1ccn(CC(=O)c2ccc(Br)cc2)c1	Pf growth 48h 11.7µM, Pf growth 96h 9.28µM
O=C(NCC1CCCO1)c1ccccn1 (stereo not given)	none
CCc1ccc(NC(=O)Nc2cccs2)cc1	Shiga toxin inh 56, Cycloheximide cs 20
COCCNC(=O)CSc1nc(-c2ccccc2)cs1	Shiga toxin inh 45.4, Cycloheximide cs 25.5
CCOc1ccc(CN2CCN(CC3CC3)CC2CCO)cc1 (stereo not given)	none
COc1cc(C(C#N)N2N=C(c3ccccc3)CC2c2ccccc2)ccc1O (stereo not given)	Shiga toxin inh 86.9, Cycloheximide cs 29.8
C=CCSc1nn2c(=O)c3ccccc3nc2s1	Shiga toxin inh 48, Cycloheximide cs 35
CC(=O)Nc1ccc(S(=O)(=O)Oc2ccc(/C=C3\SC(N)=NC3=O)cc2)cc1	Pf growth 48h inconclusive (no result: NS1 inh)
CC(C)C(=O)Nc1cccc(-c2cnc3ccccc3n2)c1	Cycloheximide cs 21.4 (no result: Pf growth 48h)
O=S1(=O)CCN(Cc2csc(-c3cccs3)n2)CC1	Shiga toxin inh 68, Cycloheximide cs 31
O=C(NC(=S)NCCN1CCOCC1)c1ccc(Cl)cc1	Cycloheximide cs 24
O=C(/C=C/c1ccccc1)NC1CCS(=O)(=O)C1 (stereo not given)	none
O=C(COc1ccc(S(=O)(=O)N2CCCC2)cc1)Nc1ccc2c(c1)OCCO2	Pf growth 48h inconclusive, Shiga toxin inh 44.3, Cycloheximide cs 24.1
Cc1cccc(N/N=C/c2ccc(O)c(O)c2O)c1	FBPA Giardia inh 14µM, Pf growth 48h inconclusive
COc1cccc(CN2CCNC(=O)C2CC(=O)NCCN2CCCCC2=O)c1 (stereo not given)	Pf growth 96h 10.4µM (no result: FBPA Giardia inh)
CC[C@@]1(O)C(=O)OCc2c1cc1n(c2=O)Cc2cc3c(NC(=O)CN)cccc3nc2-1	FBPA Giardia inh inconclusive, Pf growth 48h inconclusive, Pf growth 96h 7.38µM
CN(C)Cc1c(O)ccc2occ(C(=O)c3ccccc3)c12	NS1 inh inconclusive, Shiga toxin inh 65.2, Cycloheximide cs 25.5 (no result: Pf growth 96h)
O=[N+]([O-])c1cccc(C2NCC(c3ccccc3Cl)c3c2[nH]c2ccccc32)c1 (stereo not given)	Pf growth 96h 13µM (no result: NS1 inh)
Cc1ccc(N2C(=O)Nc3cc(Cl)c(Cl)cc3N2O)cc1Cl	Pf growth 48h inconclusive (no result: NS1 inh)
O=C(Nc1ccccc1)OCc1cncs1	Shiga toxin inh 32.1
COc1ccc([C@H]2CC(=O)C=C(c3ccccc3Oc3ccccc3)C2)cc1	Pf growth 48h 10µM, Pf growth 96h inconclusive (no result: FBPA Giardia inh, NS1 inh, Shiga toxin inh, Cycloheximide cs)
Cc1c(C)n(CCCN(C)C)c2ncnc(NCc3ccccc3)c12	none
CCOc1ccc(C(=O)NCC(=O)NCC(c2ccco2)N2CCCCC2)cc1OCC (stereo not given)	Pf growth 48h inconclusive (no result: FBPA Giardia inh, NS1 inh, Shiga toxin inh, Cycloheximide cs)
CCc1ccccc1NC(=O)CN1CCN(C(=O)C2CCN(C(=O)/C=C/c3ccccc3)CC2)CC1	none (no result: FBPA Giardia inh, NS1 inh, Shiga toxin inh, Cycloheximide cs)
Cc1cccc(C)c1NC(=O)CNC(=O)c1ccc(N2CCCC2=O)cc1	none (no result: FBPA Giardia inh, NS1 inh, Shiga toxin inh, Cycloheximide cs)
Cc1cccc(C)c1NC(=O)CSc1nnc(NC(=O)c2ccccc2C(=O)O)s1	Pf growth 96h inconclusive
Cc1nn(-c2ccccc2)c(Cl)c1/C=N/NS(=O)(=O)c1ccc(Br)cc1	none
COn1c(-c2ccc(Cl)cc2)nc2ncccc21	Shiga toxin inh 60, Cycloheximide cs 49
NC(=O)c1c(NC(=O)c2ccncc2)sc2c1CCCCCC2	Cycloheximide cs 12
COc1ccc(C/C(C)=N/NC(=S)Nc2ccc(C(C)C)cc2)cc1	none
CC(=O)Cc1nsc(Nc2ccc(F)cc2)n1	Shiga toxin inh 65, Pf growth 96h 10µM (no result: NS1 inh)
Nc1nc2c(c(=O)[nH]1)C(c1ccccc1)C1=C(N2)c2ccccc2C1=O (stereo not given)	Pf growth 48h 9.3µM, Pf growth 96h 10µM
O=C(Cn1c(-c2ccccn2)nc2ccccc21)N/N=C/c1cccnc1	none
CC1CC(C)CN(S(=O)(=O)CC23CCC(CC2=O)C3(C)C)C1 (stereo not given)	Pf growth 96h inconclusive
COCC(=O)Nc1ccc(OCc2ccccc2)cc1	Shiga toxin inh 60.7, Cycloheximide cs 37.6
COc1ccccc1C(=O)NCCCNc1ccc([N+](=O)[O-])cc1	Pf growth 96h 13µM
CSc1nnc(NC(=O)C2CCCCC2)s1	Pf growth 96h inconclusive
C/C(CC(=O)Nc1cc(C)ccn1)=N\NC(=O)c1ccccc1C	Shiga toxin inh 51, Cycloheximide cs 26
CN(C)C(=O)c1ccc(NC(=O)COC(=O)Cn2cc(C(F)(F)F)ccc2=O)cc1	none (no result: FBPA Giardia inh, NS1 inh, Shiga toxin inh, Cycloheximide cs)
CCC(C)C(=O)OC1CC(O)C=C2C=CC(C)C(CCC(O)CC(O)CC(=O)O)C21 (stereo not given)	none (no result: NS1 inh, Shiga toxin inh, Cycloheximide cs)
O=C1C(=O)c2ccccc2C(O)=C1C1CCC(c2ccc(Cl)cc2)CC1 (stereo not given)	Pf growth 48h 0.0006µM!, Pf growth 96h 0.0005µM (no result: NS1 inh, Shiga toxin inh, Cycloheximide cs)
O=C(CCc1nnc(C2(c3ccc(Cl)cc3)CCC2)o1)NC1CC1	Pf growth 48h 10µM, Cycloheximide cs 14
Cc1ccc(S(=O)(=O)Nc2ccccc2F)cc1C(=O)N1CCN(c2ccccc2O)CC1	Pf growth 48h inconclusive (no result: FBPA Giardia inh, NS1 inh, Shiga toxin inh, Cycloheximide cs)
C/C(=N\NC1=NCCN1)c1ccc(Cl)cc1	Pf growth 48h inconclusive, Pf growth 96h 2.3µM
CC(=O)c1ccc(NC(=O)COc2ccc3c(c2)OCO3)cc1	Cycloheximide cs 19.3, Pf growth 96h inconclusive (no result: NS1 inh)
Cc1ccc(O)c(NC(=O)C2CC(c3ccc(F)cc3)=NO2)c1 (stereo not given)	Pf growth 96h inconclusive
Cc1cc(C)nc(NS(=O)(=O)c2ccc(N/C=C/C(=O)c3ccc(Cl)c(Cl)c3)cc2)n1	none
COc1ccc(C(=O)NC(=S)Nc2ccc3oc(=O)ccc3c2)cc1OC	none
COc1ccc(C(C)N2CC34C=CC(O3)C(C(=O)OCC(C)C)C4C2=O)cc1 (stereo not given)	Pf growth 96h 15µM
